# Laboratory results: the supplement of paper PMC4466236
# The full ranking holds about 33,000 sequences; the median of “E-score (dimensionless, -0.5 to 0.5)” is about -0.058, and the highest 2% start at about 0.35. This is one part of a sample in which the highest values are shown more often than they occur.
# Tested on: MvaT
# Assay: PBM 8-mer E-score (mean of HK and ME arrays) (E-score (dimensionless, -0.5 to 0.5)); higher = stronger relative binding preference
# Summary of the method: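 Full-length P. aeruginosa MvaT, with glutathione S-transferase fused to its N-terminus (cloned into pTH6838 by isothermal assembly), was tested by protein binding microarray using a previously described protocol. Two universal double-stranded 60-mer arrays (ME and HK) were used, each with a constant 25-mer primer region and a variable 35-mer region covering all 8-mers. The rank-based 8-mer E-score (-0.5 to 0.5) is the mean of the two arrays, parsed with a custom Python script.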
row,Sequence,PBM 8-mer E-score
1,ATGACATG,-0.0134
2,AATATTCT,0.36
3,AGAAGTTC,0.223
4,GTTTATAA,0.383
5,ATTATCAG,0.354
6,ATAACTGG,0.213
7,ACAAACCA,0.185
8,AATTTAAA,0.443
9,CGGAAAAG,0.00958
10,AAATCTAC,-0.0273
11,GCATTAAA,0.256
12,GGGAACAC,-0.198
13,AAGGCAAC,0.0918
14,CATATCTA,0.122
15,AATATATC,0.445
16,GAGGAGTA,-0.153
17,AGTAATTC,0.144
18,GAAAGGGC,-0.199
19,CGCCTACG,-0.307
20,TCTATTAA,0.285
21,CATTAATG,0.34
22,TAATCTAA,0.292
23,AAAGTTAT,0.36
24,AATTGAGA,0.0559
25,AGCATATA,0.383

row,Sequence,PBM 8-mer E-score
1,AGCCACCA,-0.0502
2,AGTAGGTG,-0.0642
3,AGTTATAG,0.316
4,CTTTTATA,0.31
5,ACATATAT,0.47
6,GATTCTGA,-0.00658
7,TATATGCA,0.412
8,AAATTACT,0.308
9,ATGTTCTA,0.0957
10,ATTTAAGC,0.309
11,CCAATTAA,0.306
12,GATCGTGA,-0.153
13,AATAAGAT,0.356
14,CCTATAAC,0.186
15,TAGGAAAA,0.015
16,GATATATA,0.469
17,ACGTTAGC,-0.113
18,AATATACT,0.421
19,ACGTTGAT,0.0529
20,ATACACTC,0.143
21,GATATCTA,0.267
22,CTAAATAA,0.365
23,ACGTAAAC,-0.0262
24,CGCACCCG,-0.242
25,ACATTTCA,0.153

row,Sequence,PBM 8-mer E-score
1,AGAAATAC,0.157
2,AGTATAAG,0.272
3,AGATATCA,0.194
4,CTGTTATA,0.359
5,CCAGGTCA,-0.141
6,GTATCTTA,0.194
7,CATATTAG,0.305
8,AGCTCGGA,-0.141
9,CTTTTAAC,0.314
10,AAATTTGT,0.264
11,CATATATC,0.398
12,AATCAATT,0.246
13,GACAGAAC,-0.0903
14,GAGTTAAA,0.25
15,TGCCGGCA,-0.0619
16,GACGCTGC,-0.183
17,GATAAAGA,0.271
18,AGTAATGA,0.165
19,AAGCTCTA,-0.217
20,ACGCGGCG,-0.275
21,ATTTATCG,0.291
22,ATGACACG,-0.12
23,CATAATGG,0.178
24,GAACCTGA,-0.0412
25,AGAATAGA,0.051

row,Sequence,PBM 8-mer E-score
1,AGTTATCA,0.242
2,ATCCAAAA,0.1
3,ACACATTG,0.113
4,ATGTATAA,0.35
5,GATATGTA,0.282
6,CGCAGTCC,-0.172
7,ACATTAAG,0.265
8,AATATTCA,0.312
9,ATGGAGTA,0.0119
10,ATAAAAGG,0.119
11,AGAGAAAT,0.134
12,ACTAATTC,0.227
13,ACGGCAAC,-0.107
14,AAGAATAT,0.316
15,ACTTGCAG,0.0173
16,AGTATTTA,0.33
17,ATAACCTA,0.182
18,GTATAACA,0.3
19,AGATAAAT,0.241
20,ATCTCGAA,-0.0688
21,CTTAATAA,0.385
22,CCTGCGCC,-0.28
23,GTGATAAA,0.211
24,ATGTTTAG,0.212
25,AGCTTGCG,-0.227

row,Sequence,PBM 8-mer E-score
1,AACCCAGT,-0.0508
2,CCCTACCC,-0.224
3,AGTAAATC,0.0898
4,AGCATATC,-0.0071
5,GCTATATA,0.402
6,ATTGCACG,0.182
7,GATTATCA,0.193
8,AAAATACG,0.184
9,GTAATGAA,0.00633
10,TATTACAA,0.351
11,CCCTGATC,-0.224
12,TTAAACAA,0.321
13,GAACAATA,0.267
14,AATAATTC,0.344
15,ATTTGGAA,0.0956
16,CGCAAGAG,0.0446
17,GCTTAATA,0.352
18,AGGCAGAA,-0.226
19,TATTTAGA,0.308
20,GAGCAGGC,-0.379
21,ACTGTTAT,0.306
22,AGTTTTAC,0.221
23,CTATAGAA,0.103
24,ATCCCGCC,-0.0462
25,CTGCGCAA,-0.0818

row,Sequence,PBM 8-mer E-score
1,AGATTAAC,0.173
2,CATTAGAA,-0.0258
3,GAATAATC,0.188
4,GATAGAAA,0.105
5,AAAACAAT,0.349
6,CACATAAA,0.179
7,CAAGTTAG,0.194
8,GAAACAAA,0.271
9,GTATACAA,0.319
10,GAAAATAA,0.349
11,AAATGACT,0.114
12,ACGCAGGC,-0.282
13,CAAATTAA,0.286
14,GAATATCA,0.209
15,CAACACTA,0.11
16,ATTCAAAC,0.174
17,ACTTTTTC,0.0911
18,CTAATATA,0.434
19,ATATATGA,0.439
20,ATACGGCG,-0.11
21,CATCCTTA,0.0793
22,AATTGCAA,0.179
23,ATATTAGG,0.309
24,ATCATTAC,0.235
25,AACCGACG,-0.000494

row,Sequence,PBM 8-mer E-score
1,GCATCGGA,-0.11
2,AAATTATA,0.45
3,CATTAACA,0.274
4,CATAATGC,0.111
5,CCTATATC,0.0838
6,AATAATAA,0.478
7,CAATCGGA,-0.0769
8,CTCTCTAC,-0.0519
9,ATAATGAT,0.275
10,ACATACAA,0.362
11,GCCACGCA,-0.169
12,AAGCTTTA,0.0937
13,CGTTATAG,0.2
14,AACTTAAA,0.352
15,AAAGTTAG,0.353
16,AGTATTAT,0.42
17,GAGCCGAC,-0.262
18,AATCATAA,0.306
19,TATAAATA,0.426
20,ACTTTAAC,0.326
21,TACGCACA,0.0888
22,AAATATTA,0.438
